Test [1] concerns Wnt5a (protein binding on small-molecule microarray). Nature of the test: Wnt5a binders on small-molecule microarray, primary screen, biophysical, 635/667 nm fluorescence (AID 1142).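 Note: fluorescence read at 667 nm with signal to noise per printed feature.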 Particulars: 635 nm fluorescence, higher = more signal.
Test [2] can be described thus: cell viability in Huh7 cells, primary screen, cytotoxicity control for HCV replication inhibitor project, CellTiter-Glo luminescence, basal, 48 h (AID 1143).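 Note: Huh7 hepatoma cells carrying a hepatitis C replication reporter with no stimulus; test concentration not given here.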 Particulars: Huh7 HCV replicon, higher = more signal, called active from +8 up or from −8 down. (In ATP-based viability assays light output follows the ATP content of the culture.)
A short description of test [3]: CREB reporter modulators without forskolin, primary screen, cell-based, PC12, CRE-LacZ reporter, unstimulated (AID 1145). Particulars: no forskolin, luminescence, 4.5 h, higher = more signal, called active from +8 up or from −8 down.
Test [4] is described as follows: CREB reporter modulators under forskolin, primary screen, cell-based, PC12, CRE-LacZ reporter, forskolin-stimulated (AID 1146).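 Note: PC12 cells with 6xCRE LacZ reporter stimulated by forskolin 10 µM; beta-galactosidase reporter signal reflecting CREB driven transcription.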 Particulars: luminescence, 4.5 h, higher = more signal, called active from +8 up or from −8 down.
Test [5] concerns the target Streptavidin (Streptomyces avidinii) (UniProt P22629). The test is described as follows: streptavidin binders on small-molecule microarray, primary screen, artefact control for SMM compound annotation, biophysical, 635/667 nm fluorescence (AID 1147).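 Note: signal reflects streptavidin binding to arrayed compounds as a control protein.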 Particulars: streptavidin binding, higher = more signal.
The nature of test [6]: small-molecule binders of probe aInhba, primary screen, biochemical, small-molecule microarray, 635/667 nm fluorescence (AID 1148).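 Note: score merges 667nm spot fluorescence with signal-to-noise for antibody binding to printed compounds.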 Particulars: higher = more signal.
The target in test [7] is Torsin-1A (Homo sapiens) (UniProt O14656). The test is described as follows: torsin A binders from cell lysate, primary screen, small-molecule microarray, wild-type, 635/667 nm (AID 1149). Particulars: COS7 hTOR1A-WT lysate, 635 nm fluorescence, higher = more signal.
Sequence of Torsin-1A (Homo sapiens) (O14656 whole entry, looked up): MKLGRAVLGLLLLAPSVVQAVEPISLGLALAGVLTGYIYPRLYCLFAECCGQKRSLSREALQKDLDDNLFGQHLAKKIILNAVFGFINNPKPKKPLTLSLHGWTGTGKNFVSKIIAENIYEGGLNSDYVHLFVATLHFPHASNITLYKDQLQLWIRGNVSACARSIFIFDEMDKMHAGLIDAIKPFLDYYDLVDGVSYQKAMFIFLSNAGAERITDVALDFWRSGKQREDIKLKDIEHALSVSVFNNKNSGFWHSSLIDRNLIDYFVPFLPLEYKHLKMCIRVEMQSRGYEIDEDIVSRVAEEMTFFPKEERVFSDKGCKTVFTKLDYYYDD
Test [8] shares this target. The test is described as follows: small-molecule binders of mutant TOR1A in lysate, primary screen, cell lysate, small-molecule microarray, COS7 lysate, 635/667 nm fluorescence (AID 1150).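 Note: score pools 667 nm emission and signal to noise measuring lysate protein binding.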 Particulars: COS7 hTOR1A mutant lysate, 635 nm fluorescence, higher = more signal.
The test system of test [9] is Sonic hedgehog protein (Shh). Nature of the test: small-molecule binders of Shh protein, primary screen, biochemical, small-molecule microarray, 635/667 nm fluorescence (AID 1151).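 Note: Shh protein binding to compounds spotted on small-molecule microarray slides; score combines spot fluorescence intensity with signal-to-noise across triplicate slides.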 Particulars: small-molecule microarray binding, 635 nm fluorescence; higher = more signal.
Test [10] can be described thus: E. coli DRC41 culture turbidity changes, primary screen, E. coli filamentation inducer project, strain DRC41, OD650, 48 h (AID 1152).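 Note: E. coli MC1000 strain DRC41 lacking acrAB efflux pump and sulA.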 Particulars: E. coli DRC41 (acrAB sulA), higher = more signal, called active from +8 up or from −8 down.
The nature of test [11]: small-molecule binders of probe aLefty1, primary screen, biochemical, small-molecule microarray, 635/667 nm fluorescence (AID 1153).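 Note: score merges spot fluorescence with signal-to-noise ratio from the scanned slide images.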 Particulars: higher = more signal.
The nature of test [12]: PSAC antagonists in infected red cells, primary screen, cell-based, P. falciparum Indochina, OD700, 1 h (AID 1154). Particulars: P. falciparum Indochina infected RBC osmotic lysis, higher = more signal, called active from +8 up or from −8 down.
Test [13] in a line: PSAC antagonists in infected red cells, primary screen, cell-based, P. falciparum Indochina, OD700, 2 h (AID 1155).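 Note: lysis reports solute entry through the parasite surface anion channel PSAC; channel blockers reduce lysis of infected cells.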 Particulars: P. falciparum Indochina infected erythrocytes, osmotic lysis OD700; higher = more signal, called active from +8 up or from −8 down.
Test [14] is described as follows: osmotic lysis modulators in infected erythrocytes, primary screen, PSAC antagonist project, cell-based, P. falciparum Indochina, OD700, 3 h (AID 1156). Particulars: higher = more signal, called active from +8 up or from −8 down.
Test [15] is described as follows: PSAC antagonists in infected red cells, primary screen, cell-based, P. falciparum Indochina, OD700, 18 h (AID 1157). Particulars: P. falciparum Indochina infected erythrocytes, osmotic lysis OD700, 18 h; higher = more signal, called active from +8 up or from −8 down.
Test [16] in a line: modulators of S6 phosphorylation in cells, primary screen, cell-based, A549, cytoblot, luminescence, serum-stimulated (AID 1158).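 Note: serum-stimulated A549 lung adenocarcinoma cells; signal is phosphorylated S6 detected by cytoblot immunostaining with HRP secondary.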 Particulars: A549 phospho-S6 cytoblot, 5 h, higher = more signal.
In test [17] the target is NADPH oxidase 2 (Homo sapiens) (UniProt P04839). Nature of the test: NOX2-dependent H2O2 signal modulators, primary screen, NOX inhibitor project, cell-based, HEK293-NOX2, PMA-stimulated, Amplex Red fluorescence (AID 1159). Note: test concentration not given here. Particulars: 45 min, higher = more signal, called active from +8 up or from −8 down.
Sequence of NADPH oxidase 2 (Homo sapiens) (P04839 whole entry, looked up): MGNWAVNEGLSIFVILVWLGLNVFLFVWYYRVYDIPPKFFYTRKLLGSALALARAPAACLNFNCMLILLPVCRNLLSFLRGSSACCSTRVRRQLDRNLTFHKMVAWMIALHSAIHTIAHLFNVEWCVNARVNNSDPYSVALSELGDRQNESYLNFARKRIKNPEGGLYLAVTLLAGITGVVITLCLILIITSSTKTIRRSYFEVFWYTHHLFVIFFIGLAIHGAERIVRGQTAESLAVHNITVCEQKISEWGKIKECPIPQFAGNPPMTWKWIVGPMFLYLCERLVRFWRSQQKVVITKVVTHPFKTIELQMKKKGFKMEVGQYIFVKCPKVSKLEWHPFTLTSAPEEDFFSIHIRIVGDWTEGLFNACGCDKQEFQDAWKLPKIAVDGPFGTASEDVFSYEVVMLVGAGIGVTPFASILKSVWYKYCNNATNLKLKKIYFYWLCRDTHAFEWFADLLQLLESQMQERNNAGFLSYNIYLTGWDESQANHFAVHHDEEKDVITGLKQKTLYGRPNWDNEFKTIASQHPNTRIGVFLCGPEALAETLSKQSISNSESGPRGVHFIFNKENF
Test [18] concerns the target NADPH oxidase 4 (Homo sapiens) (UniProt Q9NPH5). Nature of the test: NOX4-dependent H2O2 signal modulators, primary screen, NOX inhibitor project, cell-based, HEK293-NOX4, tetracycline-induced, Amplex Red fluorescence (AID 1160). Particulars: 45 min, higher = more signal, called active from +8 up or from −8 down.
Test [19] deals with NADPH oxidase 5 (Homo sapiens) (UniProt Q96PH1). The test is described as follows: NOX5-dependent H2O2 signal modulators, primary screen, NOX inhibitor project, cell-based, HEK293-NOX5, Amplex Red fluorescence (AID 1161). Particulars: HEK293-NOX5, ionomycin, 45 min, higher = more signal.
Sequence of NADPH oxidase 5 (Homo sapiens) (Q96PH1 whole entry, looked up): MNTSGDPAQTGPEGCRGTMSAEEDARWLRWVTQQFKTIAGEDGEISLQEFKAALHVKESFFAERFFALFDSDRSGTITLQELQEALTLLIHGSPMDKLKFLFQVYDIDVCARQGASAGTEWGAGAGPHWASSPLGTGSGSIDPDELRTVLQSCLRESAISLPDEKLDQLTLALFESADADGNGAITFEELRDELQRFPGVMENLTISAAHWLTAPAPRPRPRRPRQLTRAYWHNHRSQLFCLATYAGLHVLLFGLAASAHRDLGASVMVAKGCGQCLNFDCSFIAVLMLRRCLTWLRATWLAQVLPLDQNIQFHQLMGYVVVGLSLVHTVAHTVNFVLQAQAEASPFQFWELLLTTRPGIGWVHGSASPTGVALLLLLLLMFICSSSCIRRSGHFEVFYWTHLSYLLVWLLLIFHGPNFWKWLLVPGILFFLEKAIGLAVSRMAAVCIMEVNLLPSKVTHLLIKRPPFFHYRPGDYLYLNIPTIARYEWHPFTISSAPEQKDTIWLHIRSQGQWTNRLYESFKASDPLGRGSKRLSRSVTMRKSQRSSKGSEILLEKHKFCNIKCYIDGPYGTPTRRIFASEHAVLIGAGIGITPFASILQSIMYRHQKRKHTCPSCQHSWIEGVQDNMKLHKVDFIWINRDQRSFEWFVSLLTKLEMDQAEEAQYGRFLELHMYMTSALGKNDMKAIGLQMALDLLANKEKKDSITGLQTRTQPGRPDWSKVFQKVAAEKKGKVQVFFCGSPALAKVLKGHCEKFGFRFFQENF
Test [20] can be described thus: A549 cell viability effects, profiling panel, calcein-AM fluorescence, 48 h, basal (AID 1162). Note: test concentration not given here. Particulars: higher = more signal.

Molecules are shown by their SMILES. Active and inactive are the calls of the source.

The values below come from PubChem BioAssay.

Sequence of Streptavidin (Streptomyces avidinii) (P22629 whole entry, looked up): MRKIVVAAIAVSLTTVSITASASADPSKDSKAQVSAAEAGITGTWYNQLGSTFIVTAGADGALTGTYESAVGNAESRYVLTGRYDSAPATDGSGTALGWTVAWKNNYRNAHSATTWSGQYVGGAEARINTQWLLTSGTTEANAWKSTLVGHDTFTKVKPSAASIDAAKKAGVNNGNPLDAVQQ
Sequence of NADPH oxidase 4 (Homo sapiens) (Q9NPH5 whole entry, looked up): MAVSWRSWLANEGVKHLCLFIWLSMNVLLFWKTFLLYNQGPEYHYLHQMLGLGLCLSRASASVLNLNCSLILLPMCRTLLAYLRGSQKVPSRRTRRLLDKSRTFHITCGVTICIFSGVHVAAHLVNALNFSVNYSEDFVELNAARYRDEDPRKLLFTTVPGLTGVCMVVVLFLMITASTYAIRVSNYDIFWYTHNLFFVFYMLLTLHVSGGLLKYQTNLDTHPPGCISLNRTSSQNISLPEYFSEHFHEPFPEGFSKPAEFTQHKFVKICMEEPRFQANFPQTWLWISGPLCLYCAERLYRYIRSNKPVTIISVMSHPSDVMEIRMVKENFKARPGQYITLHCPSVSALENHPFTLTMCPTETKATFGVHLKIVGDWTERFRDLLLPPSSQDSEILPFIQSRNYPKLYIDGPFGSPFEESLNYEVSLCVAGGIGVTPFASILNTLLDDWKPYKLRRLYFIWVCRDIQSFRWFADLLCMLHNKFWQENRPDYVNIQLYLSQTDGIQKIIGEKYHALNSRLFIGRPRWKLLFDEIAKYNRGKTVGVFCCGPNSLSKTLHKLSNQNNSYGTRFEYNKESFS

Consider `O=C(NC1CC1)[C@@H]1c2ccccc2C(=O)N(Cc2ccccc2C(F)(F)F)[C@H]1c1ccc(CO)cc1`, for which the composite z-score in [1] was 0.312; in [5] it was -0.47; in test [6], 0.0439; in the test with Torsin-1A (Homo sapiens) [7], 0.504; with Torsin-1A (Homo sapiens) [8] it was 0.723; in test [9] it was 0.732. For the same compound, the composite z-score in test [11] turned out to be 0.106. Also, the z-score was -0.568 (inactive) in test [2]; -0.0512 (inactive) in test [3]; -1.37 (inactive) in test [4]; 1.48 (inactive) in [10]; 2.17 (inactive) in [12]; 0.721 (inactive) in [13]. Also, the z-score was -0.335 (inactive) in [14]; 0.106 (inactive) in [15]; 0.152 in [16]; 0.583 (inactive) in [17]; 0.647 (inactive) in test [18]; 1.26 in test [19]. Further, the z-score in test [20] was 1.88.

On to `C=CCC1(CC=C)C[C@H]2CO[C@H](c3ccc(OC)cc3)N2C1=O`, for which the composite z-score in [1] was -0.125; in test [5], -0.147; in [6], -0.105; with Torsin-1A (Homo sapiens) [7], 0.483; with Torsin-1A (Homo sapiens) [8], 0.862; in test [9], 0.707. In addition, in [11], the composite z-score is -0.0654. Besides, the z-score in test [2] is -0.15 (inactive); in [3] it was 1.73 (inactive); in [4], -0.473 (inactive); in [10], 2.03 (inactive); in [12] it was -0.214 (inactive); in [13] it was 0.573 (inactive). The z-score was -0.123 (inactive) in [14]; 0.503 (inactive) in [15]; 0.0446 in test [16]; 0.992 (inactive) in test [17]; 0.181 (inactive) in test [18]; -0.0682 in test [19]. Moreover, in test [20], the z-score is 1.12.

`C=CCC(OC(C)=O)[C@@H]1[C@@H](N(Cc2cccc3ccccc23)C(=O)c2cccc3ccccc23)c2cc(OCCCO)ccc2N1C(=O)Cc1ccc(OC)cc1` (stereo not given in full): the composite z-score in test [1] is -0.0589; in test [5], 0.228; in test [6], -0.179; in the test with Torsin-1A (Homo sapiens) [7], -0.0507; in the test with Torsin-1A (Homo sapiens) [8], 0.274; in test [9], 0.234. This compound gave a composite z-score in test [11] of 0.0945. In addition, the z-score in [2] was -3.55 (inactive); in test [3], 1.47 (inactive); in [4] it was -0.876 (inactive); in test [10], 2.86 (inactive); in test [12], 2.59 (inactive); in [13] it was -0.227 (inactive). For the same compound, the z-score is -0.0889 (inactive) in test [14]; -0.618 (inactive) in test [15]; 1.5 in test [16]; 0.295 (inactive) in [17]; -0.783 (inactive) in test [18]; 1.46 in [19]. In [20], the z-score is 0.725.

As to `COC(=O)c1c(CC[C@@H](CO)NC(=O)Nc2ccc(OC)cc2)oc(C(=O)Cc2ccccc2)c1C(=O)OC`, the composite z-score in test [1] is 0.0603; in test [5] it was 0.652; in [6], -0.0531; in the test with Torsin-1A (Homo sapiens) [7], 0.462; with Torsin-1A (Homo sapiens) [8] it was 0.943; in test [9], 0.97. The compound also returned a composite z-score in test [11] of -0.147. The z-score in test [2] is 0.566 (inactive); in [3] it was 9.58 (active); in test [4], -0.453 (inactive); in test [10] it was 1.7 (inactive); in [12] it was 3.06 (inactive); in [13], 1.01 (inactive). The z-score in test [14] was 0.681 (inactive); in test [15], 0.458 (inactive); in test [16], -0.0632; in test [17], 1.31 (inactive); in [18], 0.649 (inactive); in test [19], -2.22. The z-score in test [20] is -1.27.

Regarding `[N-]=[N+]=NCc1ccccc1C[C@@]1(C(=O)O)N=C(c2ccc(OCCCO)cc2)O[C@@H]1c1ccccc1`, the composite z-score is 0.0855 in [1]; 0.246 in [5]; -0.0421 in test [6]; -0.233 with Torsin-1A (Homo sapiens) [7]; 0.0019 with Torsin-1A (Homo sapiens) [8]; -0.515 in test [9]. In [11], the composite z-score is -0.0654. In addition, the z-score in test [2] is -0.563 (inactive); in test [3] it was -0.137 (inactive); in [4], 0.718 (inactive); in [10], 0.706 (inactive); in test [12] it was 15.1 (active); in [13], 2.07 (inactive). For the same compound, the z-score was 0.912 (inactive) in test [14]; 0.199 (inactive) in test [15]; 0.218 in test [16]; 1.07 (inactive) in test [17]; 1.34 (inactive) in test [18]; 1.48 in [19]. Moreover, in test [20], the z-score is 0.349.
